Source: PubChem BioAssay (National Center for Advancing Translational Sciences (NCATS))
An excerpt weighted towards active compounds, which were near 19% of everything screened.
TGFb SMAD3 inh: TGF-b pathway inhibition. HepG2 CAGA-GFP TGF-b/SMAD3 reporter, GFP fluorescence, 18 h; TGF-beta stimulated, 500 pg/mL final. Potency, µM (titrated, usually from 46.1 µM), inactives show at the top dose activity, negative = inhibition, most hits filed as inhibitors. 410,000 compounds, 1.2% hits; further: potency means the concentration at half of the fitted maximal effect; on the % scale 0 is the no-effect control and ±100 the full control effect; nearly all actives have a fitted effect of over 65% in size
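GFP signal (ex488/em500-530) from TGF-beta-stimulated HEPG2 CAGA-GFP cells, 500 pg/mL final, 18 h at 37 degrees C in DMEM plus 1% FBS, normalized to unstimulated and DMSO-stimulated controls.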
DT40 TDP1 no CPT: qHTS for Inhibitors of human tyrosyl-DNA phosphodiesterase 1 (TDP1): qHTS in cells in absence of CPT; DT40 Tdp1-/- hTDP1 cells, no CPT, ATP luminescence, 48 h; Potency, µM (top dose mostly 46.2 µM), inactives show at the highest dose activity change, negative = growth inhibition, usual class: inhibitors; 420,000 compounds, 15% hits; AID 686978, 2013; further: potency means the concentration at half of the fitted maximal effect; on the % scale 0 is the no-effect control and ±100 the full control effect; nearly all actives have a fitted effect of over 55% in size
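No-CPT arm: Tdp1-/-;hTDP1 DT40 cells (400/well) plus compounds, incubated ≥48 hr at 37 °C. Readout CellTiter-Glo luminescence.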
HepG2 tox: counter-screen for TGF-b inhibitors: cytotoxicity in HepG2 cells | HepG2 CAGA-GFP viability, ATP luminescence, 18 h | AID 588856 | 410,000 compounds, 0.76% hits | Potency, µM (top dose mostly 46.1 µM), for inactives: top-dose activity change, negative = cytotoxicity, actives largely listed as cytotoxic; further: potency means the concentration at half of the fitted maximal effect
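HepG2 CAGA-GFP cells (1000/well, DMEM with 1% FBS) received compound, then TGF-beta at 500 pg/mL final, and were incubated 18 hours at 37 degrees C. Viability was read by CellTiter-Glo luminescence. Media-only wells were set as complete cell-killing and DMSO as no toxicity.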
TDP1 cell CPT: growth inhibition of DT40 Tdp1-/-;hTDP1 cells with camptothecin (screen for TDP1 inhibitors); chicken DT40 Tdp1-/-;hTDP1 cells + 20 nM CPT, ATP luminescence, 48 h; Potency, µM (top dose mostly 46.2 µM), for inactives: at the top dose activity change, negative = growth inhibition, usual class: inhibitors; 420,000 compounds, 12% hits; AID 686979; further: potency means the concentration at half of the fitted maximal effect; on the % scale 0 is the no-effect control and ±100 the full control effect; nearly all actives have a fitted effect of over 55% in size
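Cell growth measured by CellTiter-Glo luminescence after a minimum 48 h, 37 C compound exposure with 20 nM CPT in Tdp1-knockout DT40 cells stably expressing hTDP1, seeded 400/well; qHTS titration format.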
IL1B secr inh: inhibitors of inflammasome signaling (IL-1 beta secretion); THP-1 LPS/ATP IL-1B secretion, AlphaLISA, 16 h; hits give low values; activity change, % at 57.5 µM; 360,000 compounds, 4.7% hits; AID 743279; in the data active means activity change below about -50%; inconclusive means mostly about -30% to -49%; further: on the % scale 0 is the no-effect control and ±100 the full control effect
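Secreted IL-1B measured by AlphaLISA bead assay after 16 h compound exposure of THP-1 cells; compounds (final up to 57.5 uM) added 1 h before LPS (250 ng/mL) and ATP (1.25 mM) stimulation; lower signal means less secretion.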
ASM inhibitor: blocks human secretory acid sphingomyelinase; placental ASM, HMU-PC fluorogenic substrate, 60 min; Potency, µM (highest dose often 57.5 µM), for inactives: at the top dose activity change, negative = inhibition, actives largely listed as inhibitors; 340,000 compounds, 0.006% hits; AID 504937; further: potency means the concentration at half of the fitted maximal effect
Target sequence (P17405 47-631 limits assumed): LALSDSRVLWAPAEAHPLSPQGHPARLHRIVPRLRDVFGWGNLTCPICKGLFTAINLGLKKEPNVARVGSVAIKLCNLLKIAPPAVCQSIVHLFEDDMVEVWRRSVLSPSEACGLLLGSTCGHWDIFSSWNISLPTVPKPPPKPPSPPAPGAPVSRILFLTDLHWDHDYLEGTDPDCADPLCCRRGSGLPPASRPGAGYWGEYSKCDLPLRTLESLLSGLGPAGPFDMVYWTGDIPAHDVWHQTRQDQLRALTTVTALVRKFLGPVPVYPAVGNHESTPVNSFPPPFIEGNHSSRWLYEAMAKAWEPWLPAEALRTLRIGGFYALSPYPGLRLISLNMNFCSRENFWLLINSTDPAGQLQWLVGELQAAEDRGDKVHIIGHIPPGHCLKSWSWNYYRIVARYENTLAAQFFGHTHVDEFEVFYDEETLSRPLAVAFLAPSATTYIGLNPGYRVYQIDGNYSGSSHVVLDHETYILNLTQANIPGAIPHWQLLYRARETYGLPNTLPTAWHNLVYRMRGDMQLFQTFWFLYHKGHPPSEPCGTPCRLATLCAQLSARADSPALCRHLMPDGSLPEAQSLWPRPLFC
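Steps: dispense placental human ASM, pin compound, wait 10 min at room temperature, add HMU-PC0 substrate at 9 uM final, incubate 60 min at 37 °C, add stop solution raising pH to 10, read fluorescence.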
* hit, by the source's call; i = inactive; ? = inconclusive; . = no result shown. Unless noted, the call rests on the fitted dose curve; in most records, active means well fitted curve in the direction sought with a large enough effect; inconclusive means small, poorly fitted or top-dose-only effect, or another doubt; inactive means no such curve, though single readings can be large; an effect the other way counts as inactive or inconclusive.

SMILES	TGFb SMAD3 inh	DT40 TDP1 no CPT	HepG2 tox	TDP1 cell CPT	IL1B secr inh	ASM inhibitor
O=C(CSc1nc2nn(-c3ccccc3)c(=O)c-2c2n1CCCCC2)Nc1ccccc1[N+](=O)[O-]	?	?	1.6%	20.6µM*	4.2	-9.5%
O=C(c1ccc2c(c1)OCO2)C1CCCN(C2CCN(CCc3ccccc3)CC2)C1 (stereo unspecified)	-24.8%	20.6µM*	-32.1%	18.4µM*	-76.5*	0.7%
Cc1ccc2c(c1)C1CN(C)CCC1N2S(=O)(=O)c1ccc(C#N)cc1 (stereo unspecified)	12.1%	-25.6%	-29.7%	-13.8%	-28.6	-2.2%
O=[N+]([O-])c1ccc(-c2ccc(/C=N/Nc3nc(N4CCCCC4)nc(N4CCCCC4)n3)o2)cc1	3.3%	20.6µM*	7.3%	?	13.8	-9.2%
Cc1ccccc1CNC(=O)CCSCc1cnn(-c2ccccc2)c1-n1cccc1	-7.4%	16.4µM*	-35.3%	?	.	.
Cc1ccc(Cl)cc1NS(=O)(=O)c1ccc(-n2cccn2)cc1	0.6%	-19.3%	-2.4%	?	12.1	-5.2%
Cc1ccc2ccc(C(Nc3ccccc3)c3ccc(Cl)cc3)c(O)c2n1 (stereo unspecified)	.	3.26µM*	.	4.11µM*	65.4	.
COCCNc1nc2cc(-c3ccccc3C)sc2c(=O)n1C	1.4%	?	0.4%	18.4µM*	38.7	.
C[C@@H]1CN([C@H](C)CO)S(=O)(=O)c2ccc(C#Cc3ccccc3F)cc2O[C@H]1CN(C)C(=O)c1ccc2c(c1)OCO2	?	6.51µM*	-29.5%	18.4µM*	-73.9*	.
COc1ccc(NC(=O)c2c(NCc3cccs3)sc3c2CCC(C)C3)c(OC)c1 (stereo unspecified)	?	?	-51.2%	?	.	.
COc1ccc(CC(=O)N2CCCc3ccccc32)cc1OC	-0.1%	?	-7.5%	-26.0%	12.1	5.3%
COCCNC(=O)c1cccc(OC2CCN(Cc3ccc(F)cc3OC)CC2)c1	-7.8%	6.4%	-0.5%	-15.3%	24.8	0.4%
COc1ccc(Br)cc1CNC(=O)C(C)n1nc(C)n2c(cc3occc32)c1=O (stereo unspecified)	.	?	-14.6%	-3.7%	.	.
O=C(NNC(=O)C12CC3CC(CC(C3)C1)C2)c1ccccc1F	-1.8%	-5.3%	-1.3%	5.3%	-0.2	-2.1%
CN(C(=O)CN1CCN(c2cc(-c3ccc(-c4ccccc4)cc3)ncn2)CC1)c1ccccc1	?	?	-23.9%	23.1µM*	-14.9	.
Cc1nnc(SCCC(=O)Nc2ccccc2Cl)o1	15.0%	-5.8%	-61.5%	-1.2%	-0.2	-3.8%
CC(C)c1ccc(Nc2ncc3c(n2)CCN(C(=O)Nc2ccc(F)c(Cl)c2)C3)cc1	?	?	-58.3%	?	-13.4	.
CC(=O)c1cccc(NC(=S)NCCc2ccc(F)cc2)c1	4.2%	?	-0.4%	-17.8%	-9.6	2.6%
CCCc1nc2ccc(Cl)cn2c1Cc1ccccc1	-6.0%	4.11µM*	-1.3%	6.51µM*	20.9	.
O=S(=O)(Nc1ccc(Br)cc1)c1cccc(NS(=O)(=O)c2cccs2)c1	?	-9.9%	-24.6%	-19.7%	25.1	-0.9%
Cc1ccc(-c2csc3ncnc(N4CCN(S(=O)(=O)c5cccs5)CC4)c23)cc1	-9.4%	20.6µM*	6.0%	?	29.1	-2.0%
Cc1ccc(C)c(N2CCN(S(=O)(=O)c3ccc4[nH]c5c(c4c3)CCCC5)CC2)c1	12.6µM*	?	-6.8%	?	.	.
COc1cc2c(C(F)(F)F)c(-c3ccc(C#N)cc3)oc(=O)c2cc1OC	-4.4%	-2.4%	3.0%	-0.3%	-4.0	4.3%
CCc1nn(C(CC)C(=O)NCC(C)c2ccccc2)c(=O)c2cc3occc3n12 (stereo unspecified)	9.0%	-26.8%	-5.2%	?	?	-2.4%
Cc1cc(C(=O)COc2cccnc2[N+](=O)[O-])c(C)n1-c1ccccc1F	-28.2%	9.2µM*	-3.3%	18.4µM*	-5.4	2.0%
SMILES	TGFb SMAD3 inh	DT40 TDP1 no CPT	HepG2 tox	TDP1 cell CPT	IL1B secr inh	ASM inhibitor
CCOc1ccc(C=NNC(=O)c2cccc3ccccc23)cc1OCC	-3.0%	18.4µM*	0.0%	?	6.7	-4.8%
NC(=O)/C=C/C(=O)Nc1ccc(Cl)cc1	-24.0%	8.2µM*	4.9%	3.26µM*	-78.5*	-2.2%
CCC(C)COC(=O)C(C#N)c1nc2ccccc2nc1N1CCCCC1 (stereo unspecified)	-0.8%	16.4µM*	1.1%	?	-27.8	4.3%
CCc1cccc(NC(=O)C(NS(=O)(=O)c2ccc3nc(C)sc3c2)C(C)C)c1 (stereo unspecified)	-14.6%	-18.6%	1.6%	-7.5%	.	.
CCCCCC[C@@H](CCC)C(=O)O	.	-3.1%	.	13.3%	.	.
CCOC(=O)CNC(=O)C1Cc2ccccc2CN1S(=O)(=O)c1cccs1 (stereo unspecified)	-6.8%	-1.4%	2.9%	0.2%	-4.6	6.8%
Cc1ccc(NC(=O)CSc2nnc(-c3cc4occc4n3C)n2-c2ccccc2C)cc1F	-21.1%	16.4µM*	-13.0%	25.9µM*	.	.
O=C(CCCCCn1c(=S)[nH]c2cc3c(cc2c1=O)OCO3)N1CCN(Cc2ccccc2)CC1	?	-28.7%	-25.9%	9.2µM*	29.7	-3.2%
CCc1cccc(NC(=O)C2CCC(CNS(=O)(=O)c3ccc4c(c3)CCCC(=O)N4)CC2)c1 (stereo unspecified)	-17.7%	?	-22.2%	?	.	.
COC(=O)CNC(=O)C1Cc2ccccc2CN1S(=O)(=O)c1cccs1 (stereo unspecified)	4.3%	-8.2%	17.2%	-18.2%	-74.3*	2.1%
CS(=O)(=O)N(CC(=O)N/N=C/c1ccccc1C(=O)O)c1cccc(Cl)c1Cl	-1.5%	0.1%	10.6%	-14.5%	17.6	5.6%
O=C(CN1C(=O)COc2ccc(S(=O)(=O)N3CCCC3)cc21)N1CCN(c2ccccc2)CC1	-6.7%	?	-8.2%	-23.3%	.	.
Cc1cc(SCC(=O)Nc2ccc(O)cc2)n2nc(C)c(-c3ccccc3)c2n1	-28.4%	?	15.4%	?	-79.9*	-5.2%
Cc1cc(C)c(S(=O)(=O)Nc2cccc(-c3cn4ccccc4n3)c2)c(C)c1	?	29.1µM*	3.4%	18.4µM*	.	.
